Measurements taken from PubChem BioAssay AID1159580 (chemical genetic matrix, 2015).
About 2,000 (36%) of roughly 5,500 compounds were called active. About 18% were inconclusive and are not listed. No stated cut-off is given here; in the data, active means normalized growth mostly below about 0.91 (no sharp cut-off); inconclusive means no clear call, values can overlap the other calls; inactive means mostly above about 0.92. This is one part of the list.

Experiment: chemical genetic growth profiling, strain panel (AID 1159580);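 further: tested at 20 µM; growth read once vehicle control cultures reached saturation at 30 °C; 1 = growth at the plate median or of vehicle wells; lower values mean less growth of the strain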
Conditions: S. cerevisiae deletion strains, growth OD

Measured: normalized growth

CN(C)c1nc(=S)ss1
active: locus YAR019C, strain CDC15, active compounds read low 0.83 | locus YBR135W, strain CKS1, active compounds read low 0.865 | locus YBR136W, strain MEC1, active compounds read low 0.883 | locus YBR160W, strain CDC28, active compounds read low 0.882 | locus YDL017W, strain CDC7, active compounds read low 0.896 | locus YDL028C, strain MPS1, active compounds read low 0.839 | locus YDL108W, strain KIN28, active compounds read low 0.878 | locus YDL132W, strain cdc53, active compounds read low 0.687 | locus YDL214C, strain PRR2, active compounds read low 0.332 | locus YDR052C, strain DBF4, active compounds read low 0.886 | locus YDR054C, strain cdc34, active compounds read low 0.569 | locus YDR226W, strain ADK1, active compounds read low 0.865 | locus YDR477W, strain SNF1, active compounds read low 0.319 | locus YER123W, strain YCK3, active compounds read low 0.186 | locus YER133W, strain GLC7, active compounds read low 0.211 | locus YFL009W, strain cdc4, active compounds read low 0.732 | locus YFL029C, strain CAK1, active compounds read low 0.747 | locus YFR019W, strain FAB1, active compounds read low 0.221 | locus YGR040W, strain KSS1, active compounds read low 0.47 | locus YGR052W, strain FMP48, active compounds read low 0.349 | locus YGR092W, strain DBF2, active compounds read low 0.111 | locus YHR030C, strain SLT2, active compounds read low 0.576 | locus YHR079C, strain IRE1, active compounds read low 0.204 | locus YHR082C, strain KSP1, active compounds read low 0.464 | locus YHR205W, strain SCH9, active compounds read low 0.493 | locus YIL147C, strain SLN1, active compounds read low 0.825 | locus YJL095W, strain BCK1, active compounds read low 0.327 | locus YJL157C, strain FAR1, active compounds read low 0.199 | locus YJR016C, strain ILV3, active compounds read low 0.715 | locus YJR066W, strain TOR1 (second series), active compounds read low 0.262 | locus YJR066W, strain TOR1, active compounds read low 0.324 | locus YKL048C, strain ELM1, active compounds read low 0.228 | locus YKL067W, strain YNK1, active compounds read low 0.197 | locus YKL101W, strain HSL1, active compounds read low 0.205 | locus YKL193C, strain SDS22, active compounds read low 0.84 | locus YKL203C, strain TOR2, active compounds read low 0.342 | locus YLR113W, strain HOG1, active compounds read low 0.351 | locus YLR133W, strain CKI1, active compounds read low 0.232 | locus YLR403W, strain SFP1, active compounds read low 0.116 | locus YML070W, strain DAK1, active compounds read low 0.199 | locus YMR001C, strain CDC5, active compounds read low 0.87 | locus YMR205C, strain PFK2 (second series), active compounds read low 0.229 | locus YMR277W, strain FCP1, active compounds read low 0.827 | locus YNL006W, strain LST8, active compounds read low 0.501 | locus YNL020C, strain ARK1, active compounds read low 0.189 | locus YNL161W, strain CBK1, active compounds read low 0.869 | locus YNL183C, strain NPR1, active compounds read low 0.341 | locus YNL207W, strain RIO2, active compounds read low 0.865 | locus YNL222W, strain SSU72, active compounds read low 0.861 | locus YNL307C, strain MCK1 (second series), active compounds read low 0.162 | locus YOL078W, strain AVO1, active compounds read low 0.807 | locus YOL136C, strain PFK27, active compounds read low 0.165 | locus YOR061W, strain CKA2, active compounds read low 0.217 | locus YOR119C, strain RIO1, active compounds read low 0.325 | locus YOR231W, strain MKK1, active compounds read low 0.211 | locus YOR329C, strain SCD5, active compounds read low 0.88 | locus YPL031C, strain PHO85, active compounds read low 0.21 | locus YPL153C, strain RAD53, active compounds read low 0.16 | locus YPL204W, strain HRR25, active compounds read low 0.202 | locus YPL209C, strain IPL1, active compounds read low 0.872 | locus YPL256C, strain CLN2, active compounds read low 0.393 | locus YPR025C, strain CCL1, active compounds read low 0.881 | strain TSCII, active compounds read low 0.706
inactive: locus YBL105C, strain PKC1, active compounds read low 0.91 | locus YDL101C, strain DUN1, active compounds read low 0.937 | locus YFR003C, strain YPI1, active compounds read low 0.905 | locus YFR028C, strain CDC14, active compounds read low 0.894 | locus YJL128C, strain PBS2, active compounds read low 0.876 | locus YPR106W, strain ISR1, active compounds read low 0.934 | locus YPR111W, strain DBF20, active compounds read low 0.913 | strain NNK1, active compounds read low 0.921
